In PubChem BioAssay (Tox21):
Several values for one entry are separate records, joined by “and”; a condition that tells them apart may be missing. Equal values may be shown once. Inconclusive results are not listed. Activity calls are given as the source filed them. Calls come from the whole dose curve; as a rule, active = well fitted curve in the direction sought with a large enough effect in the repeat runs; inconclusive = weak or mixed curves; inactive = no such curve, though single readings can be large; an effect the other way counts as inactive or inconclusive.

What was measured:
[1] = A CellTox Green Cytotoxicity Assay to monitor cytotoxicity in HEK293 cells - 40 hour (AID 1224871); note: nearly all actives have a fitted effect of over 45% in size
How it was run: (§1)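 Tox21 screen in HEK293: membrane-impermeant cyanine dye fluoresces on binding dead-cell DNA; compound pinned 5 h post-seeding, plates held at 37 C, signal read repeatedly through 40 h.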

[2] = qHTS RealTime-Glo MT Cell Viability Assay in HEK293 cells - 16 hour (AID 1224872); note: top concentration of the series differs between compounds; nearly all actives have a fitted effect of over 50% in size
How it was run: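 Tox21 10K qHTS, HEK293, 600 cells/well, RealTime-Glo reagent co-dispensed with cells; 5 h preincubation, compound by pintool, 37 C, luminescence at 0–40 h.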

[3] = qHTS RealTime-Glo MT Cell Viability Assay in HepG2 cells - 8 hour (AID 1224873); note: nearly all actives have a fitted effect of over 55% in size
How it was run: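 HepG2 cells mixed with RealTime-Glo MT reagents (NanoLuc plus cell-permeant prosubstrate) were seeded at 600 cells/well, incubated 5 h at 37 C/5% CO2, then pinned with compounds in DMSO; nonlytic luminescence tracked viability during 40 h treatment.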

[4] = qHTS RealTime-Glo MT Cell Viability Assay in HEK293 cells - 40 hour (AID 1224874); settings: RealTime-Glo luminescence; max response: stronger effect = lower value; note: nearly all actives have a fitted effect of over 50% in size
How it was run: (§2)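 HEK293 + NanoLuc + prosubstrate, 600 cells/well; 5 h, 37 C/5% CO2; compound 23 nL in DMSO by pintool; 37 C; luminescence read at 0, 8, 16, 24, 32 and 40 h time points.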

[5] = A CellTox Green Cytotoxicity Assay to monitor cytotoxicity in HEK293 cells - 24 hour (AID 1224875); note: series mostly up to about 77 µM; nearly all actives have a fitted effect of over 45% in size
How it was run: as §1

[6] = qHTS RealTime-Glo MT Cell Viability Assay in HepG2 cells - 32 hour (AID 1224877); note: nearly all actives have a fitted effect of over 55% in size
How it was run: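 Cells + NanoLuc/prosubstrate dispensed (600 cells/well) → 5 h at 37 C/5% CO2 → compounds in DMSO transferred → 40 h incubation at 37 C, luminescence read at 0, 8, 16, 24, 32, 40 h.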

[7] = A CellTox Green Cytotoxicity Assay to monitor cytotoxicity in HepG2 cells - 40 hour (AID 1224879); note: nearly all actives have a fitted effect of over 40% in size
How it was run: (§3)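 Measurements at 0, 8, 16, 24, 32 and 40 h of treatment captured CellTox Green fluorescence in HepG2 cells that had been co-plated with reagent and preincubated 5 h at 37 C/5% CO2.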

[8] = qHTS RealTime-Glo MT Cell Viability Assay in HEK293 cells - 0 hour (AID 1224880); note: top concentration of the series differs between compounds; nearly all actives have a fitted effect of over 45% in size
How it was run: as §2

[9] = A CellTox Green Cytotoxicity Assay to monitor cytotoxicity in HepG2 cells - 16 hour (AID 1224876); note: nearly all actives have a fitted effect of over 45% in size
How it was run: as §3

[10] = A CellTox Green Cytotoxicity Assay to monitor cytotoxicity in HepG2 cells - 24 hour (AID 1224878); note: nearly all actives have a fitted effect of over 45% in size
How it was run: as §3
% is set by controls: 0 for no effect and ±100 for the full control effect.

O=C(O)CCCc1ccccc1
inactive: Potency [1] | Potency [2] | Potency [3] | max response [4] 0.564% | Potency [5] | Potency [6] | Potency [7] | Potency [8]

NCCCNCCSP(=O)(O)O
inactive: cytotoxicity increase [1] -10.4% [at 6.97 µM] | activity change, negative = cytotoxicity [2] 0.443% [at 6.97 µM] | viability change, negative = cytotoxic [3] 0.144% [at 6.97 µM] | max response [4] 3.52% | activity change [5] -8.68% [at 6.97 µM, stronger effect = higher value] | activity change, negative = cytotoxic [6] 1.78% [at 6.97 µM] | cytotoxicity increase [7] -11.2% [at 6.97 µM] | activity change, negative = cytotoxicity [8] -1.72% [at 6.97 µM]

CC/C=C\CC/C=C/CO
inactive: Potency [1] | Potency [2] | Potency [3] | Potency [5] | Potency [9] | Potency [6] | Potency [10] | Potency [7]

Cc1c(NC(C)C)c(=O)n(-c2ccccc2)n1C
inactive: Potency [1] | Potency [2] | Potency [3] | max response [4] 2.55% | Potency [5] | Potency [6] | Potency [7] | Potency [8]

CCCCCCCCS(=O)(=O)Cl
inactive: Potency [1] | Potency [2] | Potency [3] | Potency [5] | Potency [9] | Potency [6] | Potency [10] | Potency [7]

COC(C)(C)CCCC(C)CC=O (stereo unspecified)
inactive: Potency [1] | Potency [2] | Potency [3] | max response [4] 3.83% | Potency [5] | Potency [6] | Potency [10] | Potency [7] | Potency [8]

CCOC(=O)[C@H](CCc1ccccc1)N[C@@H](C)C(=O)N1[C@H](C(=O)O)C[C@@H]2CCC[C@@H]21
inactive: Potency [1] | Potency [2] | Potency [3] | max response [4] 6.09% | Potency [5] | Potency [6] | Potency [10] | Potency [7] | Potency [8]

O=C1CCCCCCCCCCCN1
inactive: Potency [1] | Potency [2] | Potency [3] | max response [4] 0.14% and 1.61% | Potency [5] | Potency [6] | Potency [10] | Potency [7] | Potency [8]

CC(C)CCCC(C)N (stereo unspecified)
inactive: Potency [1] | Potency [2] | Potency [3] | max response [4] 5.83% | Potency [5] | Potency [6] | Potency [10] | Potency [7] | Potency [8]

O=C(O)c1ccccc1OP(=O)(O)O
inactive: Potency [1] | Potency [2] | Potency [3] | max response [4] -0.358% | Potency [5] | Potency [6] | Potency [7] | Potency [8]

CCCCOCCOCCOCCCC
inactive: Potency [1] | Potency [2] | Potency [3] | max response [4] 3.79% | Potency [5] | Potency [6] | Potency [7] | Potency [8]

CN1N=C(C(N)=O)CCC1=O
inactive: Potency [1] | Potency [2] | Potency [3] | max response [4] 0.803% | Potency [5] | Potency [6] | Potency [10] | Potency [7] | Potency [8]

CCOC(C)(C)C
inactive: Potency [1] | Potency [2] | Potency [3] | max response [4] 7.98% | Potency [5] | Potency [6] | Potency [10] | Potency [7] | Potency [8]

CS(=O)(=O)O
inactive: Potency [1] | Potency [2] | Potency [3] | Potency [5] | Potency [9] | Potency [6] | Potency [10] | Potency [7] | Potency [8]

CC(=O)OCC(CCn1cnc2cnc(N)nc21)COC(C)=O
inactive: Potency [1] | Potency [2] | Potency [3] | Potency [5] | Potency [9] | Potency [6] | Potency [10] | Potency [7] | Potency [8]

O=C1CCCN1C1CCCCC1
inactive: Potency [1] | Potency [2] | Potency [3] | Potency [5] | Potency [9] | Potency [6] | Potency [10] | Potency [7]
